# In the supplement of paper PMC6411743:
# ± gives the standard deviation of the averaged measurements. Of roughly 5,400 targets only a part is listed; those with the largest changes were picked by preference.
# Compound: Nc1nc2c(ncn2[C@@H]2O[C@H](COP(=O)(O)OP(=O)(O)OP(=O)(O)O)[C@@H](O)[C@H]2O)c(=O)[nH]1 [guanosine triphosphate]
# Assay: NP40-soluble protein abundance relative to vehicle (solubility fold change) (ratio); higher = more soluble protein in presence of GTP
# Details: concentration: 0.1mM
# Summary of the method: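 Eight concentrations, 0.1 to 10 mM, were tested on Jurkat crude lysate for 10 min at room temperature and then 3 min at 37 °C, in three independent experiments. The lysate was solubilised with 0.8% NP40 and benzonase, ultracentrifuged, and the supernatant TMT-labelled for LC-MS/MS. Each value is the fold change against the detergent-processed vehicle in its own replicate, from vsn-normalised intensities.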
# Chain of UniProt Q8TAG9 (Q8TAG9 whole entry, one chain of several): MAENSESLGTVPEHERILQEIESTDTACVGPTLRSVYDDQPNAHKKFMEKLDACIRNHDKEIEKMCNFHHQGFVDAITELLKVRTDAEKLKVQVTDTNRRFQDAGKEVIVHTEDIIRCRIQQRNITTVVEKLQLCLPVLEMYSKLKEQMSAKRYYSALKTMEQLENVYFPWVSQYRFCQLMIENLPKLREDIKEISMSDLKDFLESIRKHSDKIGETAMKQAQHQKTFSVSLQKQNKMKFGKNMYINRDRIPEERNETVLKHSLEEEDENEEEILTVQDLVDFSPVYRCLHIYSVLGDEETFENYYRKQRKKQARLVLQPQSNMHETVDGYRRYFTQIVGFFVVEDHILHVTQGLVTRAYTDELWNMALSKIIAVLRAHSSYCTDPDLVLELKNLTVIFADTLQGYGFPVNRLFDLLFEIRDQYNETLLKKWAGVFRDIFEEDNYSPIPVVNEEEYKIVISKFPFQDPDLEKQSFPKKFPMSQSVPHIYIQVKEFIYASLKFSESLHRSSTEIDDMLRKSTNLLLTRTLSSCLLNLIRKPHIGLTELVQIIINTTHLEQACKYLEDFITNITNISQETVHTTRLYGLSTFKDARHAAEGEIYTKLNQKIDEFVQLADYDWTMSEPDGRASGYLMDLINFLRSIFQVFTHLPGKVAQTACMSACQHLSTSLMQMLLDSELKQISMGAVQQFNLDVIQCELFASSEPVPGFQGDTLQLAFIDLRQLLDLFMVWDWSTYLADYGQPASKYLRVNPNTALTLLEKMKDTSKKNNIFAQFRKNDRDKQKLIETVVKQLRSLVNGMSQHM
# Chain of UniProt Q6ZRS2 (Q6ZRS2 whole entry, looked up, one chain of several): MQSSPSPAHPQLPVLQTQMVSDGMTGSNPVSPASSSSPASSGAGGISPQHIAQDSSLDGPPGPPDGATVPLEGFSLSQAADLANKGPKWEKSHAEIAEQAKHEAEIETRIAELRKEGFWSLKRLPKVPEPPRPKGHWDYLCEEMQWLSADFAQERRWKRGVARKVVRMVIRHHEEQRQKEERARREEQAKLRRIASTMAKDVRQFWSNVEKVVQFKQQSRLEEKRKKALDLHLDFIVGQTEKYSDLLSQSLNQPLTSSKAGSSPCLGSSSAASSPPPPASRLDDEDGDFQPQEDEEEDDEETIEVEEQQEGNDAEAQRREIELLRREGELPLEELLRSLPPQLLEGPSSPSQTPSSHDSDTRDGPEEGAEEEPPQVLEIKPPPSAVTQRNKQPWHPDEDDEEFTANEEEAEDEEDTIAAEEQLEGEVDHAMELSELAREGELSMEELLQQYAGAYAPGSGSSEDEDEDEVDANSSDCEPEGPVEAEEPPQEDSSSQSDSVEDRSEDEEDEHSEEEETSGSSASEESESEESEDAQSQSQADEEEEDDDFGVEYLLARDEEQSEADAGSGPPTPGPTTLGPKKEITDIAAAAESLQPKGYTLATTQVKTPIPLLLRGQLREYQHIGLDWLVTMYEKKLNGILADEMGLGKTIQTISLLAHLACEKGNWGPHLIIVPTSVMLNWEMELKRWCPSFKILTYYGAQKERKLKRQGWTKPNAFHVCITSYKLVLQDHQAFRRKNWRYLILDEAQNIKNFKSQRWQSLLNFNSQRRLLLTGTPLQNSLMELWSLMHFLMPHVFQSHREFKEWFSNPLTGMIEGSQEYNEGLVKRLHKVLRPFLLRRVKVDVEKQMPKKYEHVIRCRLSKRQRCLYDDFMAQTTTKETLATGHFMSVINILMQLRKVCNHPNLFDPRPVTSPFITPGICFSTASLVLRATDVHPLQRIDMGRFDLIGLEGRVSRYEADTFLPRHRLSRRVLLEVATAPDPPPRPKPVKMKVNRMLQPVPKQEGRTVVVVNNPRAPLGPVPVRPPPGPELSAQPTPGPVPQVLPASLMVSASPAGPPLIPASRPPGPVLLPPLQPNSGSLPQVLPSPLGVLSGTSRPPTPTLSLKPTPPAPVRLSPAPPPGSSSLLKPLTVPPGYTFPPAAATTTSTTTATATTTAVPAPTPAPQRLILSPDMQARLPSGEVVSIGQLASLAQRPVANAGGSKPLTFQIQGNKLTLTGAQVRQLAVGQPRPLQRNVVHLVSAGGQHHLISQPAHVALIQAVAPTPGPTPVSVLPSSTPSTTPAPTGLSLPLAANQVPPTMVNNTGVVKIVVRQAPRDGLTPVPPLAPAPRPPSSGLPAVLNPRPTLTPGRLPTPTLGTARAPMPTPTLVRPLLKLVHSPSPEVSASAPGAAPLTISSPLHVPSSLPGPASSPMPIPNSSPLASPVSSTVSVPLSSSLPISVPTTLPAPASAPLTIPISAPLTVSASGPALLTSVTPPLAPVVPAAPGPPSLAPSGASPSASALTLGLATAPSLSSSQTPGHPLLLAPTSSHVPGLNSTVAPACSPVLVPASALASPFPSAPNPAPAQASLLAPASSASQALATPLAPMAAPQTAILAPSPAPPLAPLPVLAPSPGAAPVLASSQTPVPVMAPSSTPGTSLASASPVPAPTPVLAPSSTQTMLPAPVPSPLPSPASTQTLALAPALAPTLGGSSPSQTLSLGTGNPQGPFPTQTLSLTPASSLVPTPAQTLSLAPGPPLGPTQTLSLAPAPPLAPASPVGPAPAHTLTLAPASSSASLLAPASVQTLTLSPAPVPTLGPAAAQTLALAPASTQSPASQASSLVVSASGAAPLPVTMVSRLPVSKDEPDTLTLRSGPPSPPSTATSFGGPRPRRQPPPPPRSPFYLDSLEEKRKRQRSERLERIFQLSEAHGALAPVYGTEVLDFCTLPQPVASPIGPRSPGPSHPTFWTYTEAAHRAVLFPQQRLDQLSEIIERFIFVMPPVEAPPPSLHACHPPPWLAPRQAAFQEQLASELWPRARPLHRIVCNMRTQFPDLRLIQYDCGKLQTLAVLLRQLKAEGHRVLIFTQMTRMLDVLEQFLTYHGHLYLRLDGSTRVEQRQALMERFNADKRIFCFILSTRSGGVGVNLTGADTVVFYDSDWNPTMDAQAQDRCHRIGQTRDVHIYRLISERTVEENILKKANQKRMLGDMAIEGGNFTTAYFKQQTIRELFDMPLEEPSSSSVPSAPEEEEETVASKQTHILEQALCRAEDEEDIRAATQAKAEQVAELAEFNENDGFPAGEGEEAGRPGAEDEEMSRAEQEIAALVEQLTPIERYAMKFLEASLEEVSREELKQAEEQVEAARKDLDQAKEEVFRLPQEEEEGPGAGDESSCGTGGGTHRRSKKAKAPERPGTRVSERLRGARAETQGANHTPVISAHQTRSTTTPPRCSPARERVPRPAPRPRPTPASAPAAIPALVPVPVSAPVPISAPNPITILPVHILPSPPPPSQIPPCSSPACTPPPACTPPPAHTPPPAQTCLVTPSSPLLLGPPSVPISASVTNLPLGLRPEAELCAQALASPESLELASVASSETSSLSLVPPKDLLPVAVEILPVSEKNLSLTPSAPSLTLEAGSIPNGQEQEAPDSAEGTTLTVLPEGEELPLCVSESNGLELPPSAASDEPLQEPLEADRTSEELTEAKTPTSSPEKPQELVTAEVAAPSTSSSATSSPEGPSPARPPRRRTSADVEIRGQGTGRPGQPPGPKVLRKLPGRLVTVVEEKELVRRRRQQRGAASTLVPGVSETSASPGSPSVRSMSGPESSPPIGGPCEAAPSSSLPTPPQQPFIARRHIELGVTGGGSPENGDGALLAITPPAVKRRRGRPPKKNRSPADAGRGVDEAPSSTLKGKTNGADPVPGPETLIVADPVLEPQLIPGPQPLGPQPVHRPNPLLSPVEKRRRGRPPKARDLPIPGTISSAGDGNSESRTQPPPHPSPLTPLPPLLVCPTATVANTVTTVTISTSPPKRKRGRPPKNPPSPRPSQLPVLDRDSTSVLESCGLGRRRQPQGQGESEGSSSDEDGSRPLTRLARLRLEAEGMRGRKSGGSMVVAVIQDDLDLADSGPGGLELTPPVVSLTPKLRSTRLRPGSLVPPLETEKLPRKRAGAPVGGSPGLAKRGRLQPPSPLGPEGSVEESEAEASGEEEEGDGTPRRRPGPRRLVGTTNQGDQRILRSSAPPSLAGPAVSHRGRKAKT
# Chain of UniProt P01850 (P01850 whole entry): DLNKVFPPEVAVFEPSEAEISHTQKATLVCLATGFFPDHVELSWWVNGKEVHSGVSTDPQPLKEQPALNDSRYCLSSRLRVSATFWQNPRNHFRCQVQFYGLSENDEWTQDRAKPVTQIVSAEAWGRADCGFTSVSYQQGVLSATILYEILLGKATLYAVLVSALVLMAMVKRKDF
# Chain of UniProt Q15005 (Q15005 whole entry, one chain of several): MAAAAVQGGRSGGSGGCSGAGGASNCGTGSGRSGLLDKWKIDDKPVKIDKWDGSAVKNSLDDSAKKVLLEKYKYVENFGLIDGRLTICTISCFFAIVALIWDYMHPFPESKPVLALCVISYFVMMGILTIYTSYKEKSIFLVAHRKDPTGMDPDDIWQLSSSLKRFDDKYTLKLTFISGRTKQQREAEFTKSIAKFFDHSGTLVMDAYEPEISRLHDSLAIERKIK
# Chain of UniProt P02792 (P02792 whole entry, one chain of several): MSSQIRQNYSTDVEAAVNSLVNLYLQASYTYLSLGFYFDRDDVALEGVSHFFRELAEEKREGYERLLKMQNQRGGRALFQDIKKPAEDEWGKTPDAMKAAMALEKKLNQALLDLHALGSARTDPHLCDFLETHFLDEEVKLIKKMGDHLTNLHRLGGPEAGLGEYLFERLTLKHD
# Chain of UniProt O43708 (O43708 whole entry, one chain of several): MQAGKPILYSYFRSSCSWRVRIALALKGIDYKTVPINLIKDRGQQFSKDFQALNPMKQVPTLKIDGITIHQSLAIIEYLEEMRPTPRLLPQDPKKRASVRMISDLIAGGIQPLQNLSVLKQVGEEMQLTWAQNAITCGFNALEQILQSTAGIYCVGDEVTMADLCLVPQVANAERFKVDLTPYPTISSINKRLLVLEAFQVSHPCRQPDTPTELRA
# Chain of UniProt Q16629 (Q16629 whole entry, one chain of several): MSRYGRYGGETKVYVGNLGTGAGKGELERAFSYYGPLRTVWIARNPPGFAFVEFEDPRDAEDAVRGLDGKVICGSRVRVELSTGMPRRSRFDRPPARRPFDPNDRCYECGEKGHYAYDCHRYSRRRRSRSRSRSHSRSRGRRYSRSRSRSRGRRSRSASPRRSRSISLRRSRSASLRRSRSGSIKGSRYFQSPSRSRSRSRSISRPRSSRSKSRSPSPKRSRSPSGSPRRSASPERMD
row,Target,NP40-soluble protein abundance
1,A0A087WVC1|Q9BQ39 (UniProt Q9BQ39),1.19 ± 0.051
2,A8MXF6|B7ZBD5|Q9UBK7|Q9UBK7-2|Q9UBK7-3|Q9UNT1|Q9UNT1-2|Q9UNT1-3 (UniProt Q9UNT1+Q9UBK7+B7ZBD5+A8MXF6),1.03 ± 0.038
3,D6RIH7|Q9UM22 (UniProt Q9UM22),0.918 ± 0.11
4,A6NHB5|A6NHN7|Q14202|Q14202-2 (UniProt Q14202),1.08 ± 0.056
5,G3V5T0|O43708 (UniProt O43708),0.95 ± 0.046
6,A0A0C4DFX4|Q6ZRS2|Q6ZRS2-2|Q6ZRS2-3 (UniProt Q6ZRS2),1.12 ± 0.075
7,B8ZZ10|Q9NQ29|Q9NQ29-2|Q9NQ29-3 (UniProt Q9NQ29),1.26 ± 0.045
8,E9PGC0|P20936|P20936-2|P20936-4 (UniProt P20936),1.05 ± 0.069
9,A0A087WYN9|Q7Z478 (UniProt Q7Z478),1.34 ± 0.086
10,D6R938|E9PBG7|E9PF82|Q13557|Q13557-10|Q13557-11|Q13557-12|Q13557-3|Q13557-4|Q13557-5|Q13557-6|Q13557-8|Q13557-9 (UniProt Q13557),1 ± 0.11
11,E9PFN5|Q9Y2Q3 (UniProt Q9Y2Q3),0.922 ± 0.042
12,A8MQB8|G3V0J0|Q06787|Q06787-2|Q06787-3|Q06787-4|Q06787-5|Q06787-6|Q06787-7|Q06787-8|Q06787-9 (UniProt Q06787),1.05 ± 0.041
13,F8W8G5|P10242|P10242-10|P10242-11|P10242-2|P10242-4|P10242-7|P10242-8|P10242-9 (UniProt P10242),1.02 ± 0.063
14,C9JWC4|Q8NCD3|Q8NCD3-2|Q8NCD3-3 (UniProt Q8NCD3),1.07 ± 0.053
15,A0A0B4J1R7|Q96B45 (UniProt Q96B45),0.918 ± 0.15
16,A0A0U1RRH6|O94880|O94880-2 (UniProt O94880),1.05 ± 0.095
17,H3BMU3|O60268|O60268-3 (UniProt O60268),0.928 ± 0.032

row,Target,NP40-soluble protein abundance
1,E9PHG5|Q6UW02|Q6UW02-2 (UniProt Q6UW02),1.1 ± 0.21
2,E9PSH8|P07766 (UniProt P07766),0.955 ± 0.049
3,E9PPH5|Q9BTT0|Q9BTT0-3 (UniProt Q9BTT0),0.838 ± 0.058
4,A0A087X256|Q2M389 (UniProt Q2M389),1.04 ± 0.058
5,F8VQE1|Q9UHB6|Q9UHB6-2|Q9UHB6-4|Q9UHB6-5 (UniProt Q9UHB6),0.977 ± 0.045
6,A0A087X1B9|P02792 (UniProt P02792),1.09 ± 0.16
7,A0A087WUC6|E9PI68|Q15005|E9PL01 (UniProt Q15005),0.955 ± 0.026
8,H0YKX3|Q15004 (UniProt Q15004),1.03 ± 0.086
9,A0A087WZV8|A0A0G2JN66 (UniProt P01850),1.02 ± 0.032
10,A0A087WYN2|J3KSS7|Q9NZ52|Q9NZ52-4 (UniProt Q9NZ52),0.909 ± 0.037
11,A0A0C4DGS0|P56556 (UniProt P56556),0.947 ± 0.069
12,E7EW84|Q8TAG9 (UniProt Q8TAG9),0.9794 ± 0.0039
13,C9JRJ5|Q9UGP4 (UniProt Q9UGP4),1.01 ± 0.054
14,A0A0A0MRR7|P09234 (UniProt P09234),1.06 ± 0.017
15,A0A0B4J1Z1|C9JAB2|Q16629|Q16629-2|Q16629-3|Q16629-4 (UniProt Q16629),1.089 ± 0.0095
16,A0A0A0MRF6|Q99996|Q99996-2|Q99996-3|Q99996-5|Q99996-6 (UniProt Q99996),1.03 ± 0.014

# Same assay, conditions: concentration: 0.5mM
row,Target,NP40-soluble protein abundance
1,A0A087WVC1|Q9BQ39 (UniProt Q9BQ39),1.25 ± 0.055
2,A8MXF6|B7ZBD5|Q9UBK7|Q9UBK7-2|Q9UBK7-3|Q9UNT1|Q9UNT1-2|Q9UNT1-3 (UniProt Q9UNT1+Q9UBK7+B7ZBD5+A8MXF6),1.03 ± 0.035
3,D6RIH7|Q9UM22 (UniProt Q9UM22),0.931 ± 0.14
4,A6NHB5|A6NHN7|Q14202|Q14202-2 (UniProt Q14202),1.12 ± 0.075
5,G3V5T0|O43708 (UniProt O43708),0.961 ± 0.087
6,A0A0C4DFX4|Q6ZRS2|Q6ZRS2-2|Q6ZRS2-3 (UniProt Q6ZRS2),1.11 ± 0.013
7,B8ZZ10|Q9NQ29|Q9NQ29-2|Q9NQ29-3 (UniProt Q9NQ29),1.75 ± 0.11
8,E9PGC0|P20936|P20936-2|P20936-4 (UniProt P20936),1.04 ± 0.091
9,A0A087WYN9|Q7Z478 (UniProt Q7Z478),1.69 ± 0.26
10,D6R938|E9PBG7|E9PF82|Q13557|Q13557-10|Q13557-11|Q13557-12|Q13557-3|Q13557-4|Q13557-5|Q13557-6|Q13557-8|Q13557-9 (UniProt Q13557),1.04 ± 0.14
11,E9PFN5|Q9Y2Q3 (UniProt Q9Y2Q3),0.934 ± 0.038
12,A8MQB8|G3V0J0|Q06787|Q06787-2|Q06787-3|Q06787-4|Q06787-5|Q06787-6|Q06787-7|Q06787-8|Q06787-9 (UniProt Q06787),1.15 ± 0.048
13,F8W8G5|P10242|P10242-10|P10242-11|P10242-2|P10242-4|P10242-7|P10242-8|P10242-9 (UniProt P10242),1.04 ± 0.077
14,C9JWC4|Q8NCD3|Q8NCD3-2|Q8NCD3-3 (UniProt Q8NCD3),1.12 ± 0.041
15,A0A0B4J1R7|Q96B45 (UniProt Q96B45),0.977 ± 0.18
16,A0A0U1RRH6|O94880|O94880-2 (UniProt O94880),1.07 ± 0.14
17,H3BMU3|O60268|O60268-3 (UniProt O60268),0.988 ± 0.17

row,Target,NP40-soluble protein abundance
1,E9PHG5|Q6UW02|Q6UW02-2 (UniProt Q6UW02),1.04 ± 0.17
2,E9PSH8|P07766 (UniProt P07766),0.991 ± 0.076
3,E9PPH5|Q9BTT0|Q9BTT0-3 (UniProt Q9BTT0),0.874 ± 0.062
4,A0A087X256|Q2M389 (UniProt Q2M389),1.01 ± 0.097
5,F8VQE1|Q9UHB6|Q9UHB6-2|Q9UHB6-4|Q9UHB6-5 (UniProt Q9UHB6),0.955 ± 0.12
6,A0A087X1B9|P02792 (UniProt P02792),1.03 ± 0.21
7,A0A087WUC6|E9PI68|Q15005|E9PL01 (UniProt Q15005),0.955 ± 0.018
8,H0YKX3|Q15004 (UniProt Q15004),1.04 ± 0.062
9,A0A087WZV8|A0A0G2JN66 (UniProt P01850),1.04 ± 0.034
10,A0A087WYN2|J3KSS7|Q9NZ52|Q9NZ52-4 (UniProt Q9NZ52),0.905 ± 0.087
11,A0A0C4DGS0|P56556 (UniProt P56556),0.934 ± 0.051
12,E7EW84|Q8TAG9 (UniProt Q8TAG9),0.996 ± 0.039
13,C9JRJ5|Q9UGP4 (UniProt Q9UGP4),1 ± 0.021
14,A0A0A0MRR7|P09234 (UniProt P09234),1.19 ± 0.068
15,A0A0B4J1Z1|C9JAB2|Q16629|Q16629-2|Q16629-3|Q16629-4 (UniProt Q16629),1.36 ± 0.1
16,A0A0A0MRF6|Q99996|Q99996-2|Q99996-3|Q99996-5|Q99996-6 (UniProt Q99996),1.05 ± 0.017
